Where “and” joins values, the source holds several entries; their conditions need not be identical. Identical values can stand only once. Inconclusive results are not listed. A structure can be active in one record and inactive in another. Calls of active or inactive are those of the source. How the source made its calls, unless noted: active means hit-call score of the fitted dose curve at least 0.9, where 1 is the maximum; inconclusive means response in the unintended direction; inactive means score below 0.9.
What was measured:
[1] = target: Cytochrome P450 2C19 (Homo sapiens) (UniProt P33261); assay: NVS_ADME_hCYP2C19: NovaScreen (NVS) CYP450-related Enzyme Activity (ADME) Assay for human CYP2C19 (AID 2283113);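 on AC50: potency for inhibition seen as loss of fluorescent signal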
Outline: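 Recombinant insect-cell-expressed enzyme, fluorescent substrate, 1 h after chemical addition, fluorescence intensity. Baseline = acetonitrile vehicle; activity scored as signal loss. Primary HTS single concentration 10 uM, duplicate; actives retested in concentration series.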

[2] = target: human CYP2D6, CYP2D6 (gene 1565) (UniProt P10635); assay: NVS_ADME_hCYP2D6: NovaScreen (NVS) CYP450-related Enzyme Activity (ADME) Assay for human CYP2D6 (AID 2283107)
Chain of human CYP2D6, CYP2D6 (gene 1565) (P10635 whole entry, looked up): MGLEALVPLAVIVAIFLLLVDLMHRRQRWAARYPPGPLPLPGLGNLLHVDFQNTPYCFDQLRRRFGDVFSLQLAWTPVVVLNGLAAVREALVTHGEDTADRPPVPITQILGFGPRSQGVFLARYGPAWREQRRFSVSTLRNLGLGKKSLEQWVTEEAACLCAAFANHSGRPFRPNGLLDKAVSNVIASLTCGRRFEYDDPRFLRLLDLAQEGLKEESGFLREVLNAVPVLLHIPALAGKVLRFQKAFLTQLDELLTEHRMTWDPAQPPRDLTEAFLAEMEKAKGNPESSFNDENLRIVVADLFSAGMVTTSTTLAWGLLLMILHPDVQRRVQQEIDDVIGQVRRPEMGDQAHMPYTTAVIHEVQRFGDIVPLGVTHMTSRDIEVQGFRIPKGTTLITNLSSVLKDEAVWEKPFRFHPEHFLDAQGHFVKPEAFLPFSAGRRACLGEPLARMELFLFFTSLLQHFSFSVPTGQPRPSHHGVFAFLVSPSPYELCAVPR
Outline: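 Fluorescence intensity read 1 h post-dosing; insect-cell-expressed recombinant protein with fluorogenic substrate, no cells. Activity is scored as signal loss relative to acetonitrile baseline, first at a single 10 uM concentration in duplicate, then as concentration series for confirmed actives.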

[3] = target: Cytochrome P450 2C18 (Homo sapiens) (UniProt P33260); assay: NVS_ADME_hCYP2C18: NovaScreen (NVS) CYP450-related Enzyme Activity (ADME) Assay for human CYP2C18 (AID 2283103; active means hit-call score of the fitted dose curve at least 0.9, where 1 is the maximum; inactive means score below 0.9)
Chain of Cytochrome P450 2C18 (Homo sapiens) (P33260 whole entry, looked up): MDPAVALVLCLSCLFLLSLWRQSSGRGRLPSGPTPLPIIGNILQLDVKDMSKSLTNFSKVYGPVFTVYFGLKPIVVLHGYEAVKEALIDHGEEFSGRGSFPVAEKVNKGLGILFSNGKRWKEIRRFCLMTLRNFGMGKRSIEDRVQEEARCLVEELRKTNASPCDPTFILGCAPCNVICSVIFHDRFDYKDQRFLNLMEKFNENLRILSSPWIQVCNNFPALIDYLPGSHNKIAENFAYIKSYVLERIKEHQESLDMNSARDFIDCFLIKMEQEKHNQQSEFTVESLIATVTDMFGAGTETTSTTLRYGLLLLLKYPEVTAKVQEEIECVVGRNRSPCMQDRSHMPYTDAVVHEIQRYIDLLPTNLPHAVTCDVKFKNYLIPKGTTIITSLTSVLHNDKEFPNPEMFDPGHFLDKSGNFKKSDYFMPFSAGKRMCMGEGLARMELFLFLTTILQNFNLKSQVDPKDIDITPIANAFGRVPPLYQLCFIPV
Outline: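 Enzyme activity measured by fluorescence 0.5 h after compound addition, using recombinant CYP2C18 and a specific substrate. Actives from duplicate 10 uM screening were retested in concentration series (top 20 uM); acetonitrile served as negative baseline.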

[4] = target: human CYP2C8, CYP2C8 (gene 1558) (UniProt P10632); assay: NVS_ADME_hCYP2C8: NovaScreen (NVS) CYP450-related Enzyme Activity (ADME) Assay for human CYP2C8 (AID 2283104; active means hit-call score of the fitted dose curve at least 0.9, where 1 is the maximum; inactive means score below 0.9)
Chain of human CYP2C8, CYP2C8 (gene 1558) (P10632 whole entry, looked up): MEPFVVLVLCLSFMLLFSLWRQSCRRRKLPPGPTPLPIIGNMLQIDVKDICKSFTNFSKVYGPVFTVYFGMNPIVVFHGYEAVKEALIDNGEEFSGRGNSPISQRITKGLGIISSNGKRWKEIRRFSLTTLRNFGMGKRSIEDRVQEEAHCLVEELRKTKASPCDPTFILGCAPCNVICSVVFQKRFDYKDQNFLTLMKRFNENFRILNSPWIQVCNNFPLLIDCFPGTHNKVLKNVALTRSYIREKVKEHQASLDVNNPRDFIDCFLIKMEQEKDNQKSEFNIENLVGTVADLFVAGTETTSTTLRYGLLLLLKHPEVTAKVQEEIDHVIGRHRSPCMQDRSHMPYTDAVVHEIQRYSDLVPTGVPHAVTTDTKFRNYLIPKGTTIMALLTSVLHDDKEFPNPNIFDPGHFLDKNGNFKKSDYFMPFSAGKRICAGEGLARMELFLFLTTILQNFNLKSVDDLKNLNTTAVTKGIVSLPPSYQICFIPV
Outline: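 Fluorescence readout of substrate turnover by recombinant CYP2C8 after 0.5 h, baseline acetonitrile. Single-concentration duplicate screen at 10 uM preceded singleton concentration series (max 20 uM) for compounds passing the inhibition threshold.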

[5] = target: human CYP2C9, CYP2C9 (gene 1559) (UniProt P11712); assay: NVS_ADME_hCYP2C9: NovaScreen (NVS) CYP450-related Enzyme Activity (ADME) Assay for human CYP2C9 (AID 2283108)
Chain of human CYP2C9, CYP2C9 (gene 1559) (P11712 whole entry, looked up): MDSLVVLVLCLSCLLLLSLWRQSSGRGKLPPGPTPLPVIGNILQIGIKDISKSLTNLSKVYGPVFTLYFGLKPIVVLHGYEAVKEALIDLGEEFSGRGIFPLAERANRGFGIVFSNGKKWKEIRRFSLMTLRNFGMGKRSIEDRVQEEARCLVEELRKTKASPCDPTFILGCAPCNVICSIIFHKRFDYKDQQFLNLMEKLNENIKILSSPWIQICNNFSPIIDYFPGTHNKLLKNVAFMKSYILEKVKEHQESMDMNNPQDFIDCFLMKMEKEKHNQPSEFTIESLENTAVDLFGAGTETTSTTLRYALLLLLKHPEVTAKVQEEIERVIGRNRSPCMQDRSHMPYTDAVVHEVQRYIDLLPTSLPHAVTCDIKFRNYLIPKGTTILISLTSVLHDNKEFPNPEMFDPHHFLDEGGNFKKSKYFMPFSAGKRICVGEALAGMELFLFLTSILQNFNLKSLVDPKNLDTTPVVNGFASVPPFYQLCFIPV
Outline: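 Fluorescence readout of CYP2C9 activity (SF9-expressed human enzyme) at 0.75 h. The primary screen used 10 uM in duplicate, with concentration-response follow-up for actives; acetonitrile was the negative control.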

[6] = target: rat CYP1A2, Cyp1a2 (gene 24297) (UniProt P04799); assay: NVS_ADME_rCYP1A2: NovaScreen (NVS) CYP450-related Enzyme Activity (ADME) Assay for rat CYP1A2 (AID 2283115)
Chain of rat CYP1A2, Cyp1a2 (gene 24297) (P04799 whole entry, looked up): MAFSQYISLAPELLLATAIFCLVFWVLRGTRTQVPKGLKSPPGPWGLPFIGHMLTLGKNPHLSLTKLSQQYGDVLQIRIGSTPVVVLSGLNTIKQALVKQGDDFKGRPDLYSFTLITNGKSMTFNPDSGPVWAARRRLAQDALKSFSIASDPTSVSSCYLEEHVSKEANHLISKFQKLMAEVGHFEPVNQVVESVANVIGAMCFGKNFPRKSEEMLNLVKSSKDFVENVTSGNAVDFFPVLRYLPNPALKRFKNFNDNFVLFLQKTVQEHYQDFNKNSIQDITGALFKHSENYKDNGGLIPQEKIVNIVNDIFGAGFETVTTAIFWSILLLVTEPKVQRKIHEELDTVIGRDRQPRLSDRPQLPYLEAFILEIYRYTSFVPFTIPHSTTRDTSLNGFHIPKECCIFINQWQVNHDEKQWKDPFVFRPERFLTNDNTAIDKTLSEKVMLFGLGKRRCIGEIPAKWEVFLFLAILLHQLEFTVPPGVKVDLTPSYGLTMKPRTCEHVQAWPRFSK
Method: (§1) NVS_ADME_rCYP1A2 is a biochemical, single-readout assay that uses extracted gene-proteins in a cell-free assay. Measurements were taken 1 hour after chemical dosing in a 96-well plate.NVS_ADME_rCYP1A2 is one of one assay component(s) measured or calculated from the NVS_ADME_rCYP1A2 assay. It is designed to make measurements of enzyme activity, a form of enzyme reporter, as detected with fluorescence intensity signals by Fluorescence technology.Data from the assay component NVS_ADME_rCYP1A2 was analyzed into 1 assay endpoint. This assay endpoint, NVS_ADME_rCYP1A2, was analyzed in the positive analysis fitting direction relative to Acetonitrile as the negative control and baseline of activity. Using a type of enzyme reporter, loss-of-signal activity can be used to understand changes in the enzymatic activity as they relate to the gene Cyp1a2. Furthermore, this assay endpoint can be referred to as a primary readout, because this assay has produced multiple assay endpoints where this one serves a enzymatic activity function. To generalize the intended target to other relatable targets, this assay endpoint is annotated to the cyp intended target family, where the subfamily is xenobiotic metabolism.
Binding assays used specific radioligands (tritiated, iodinated) with non-radioactive competitive displacement ligands in agonist or antagonist protocols (as indicated) and various reference compounds and inhibitors to titrate specific binding to receptors and transporters. Most enzyme assays (CYPs, kinases, phosphatases, proteases, HDACs) used recombinant protein and specific substrates (fluorescence mostly, some colorimetric and radioactive) and inhibitors, followed by a biochemical separation of substrate and product. All assays for the biochemical HTS were initially run in duplicate at a single concentration (10 uM for CYP450 assays and 25 uM for all others). […] Each assay was run with positive and negative controls, and concurrent controls on every plate. The follow-up (secondary) screen tested active chemical-pairs in concentration series, as well as a few additional assays not tested in the primary screen, some selected negative inactives, and several cases re-run in the concentration series for confirmatory purposes.

[7] = target: human CYP2J2, CYP2J2 (gene 1573) (UniProt P51589); assay: NVS_ADME_hCYP2J2: NovaScreen (NVS) CYP450-related Enzyme Activity (ADME) Assay for human CYP2J2 (AID 2283106)
Chain of human CYP2J2, CYP2J2 (gene 1573) (P51589 whole entry, looked up): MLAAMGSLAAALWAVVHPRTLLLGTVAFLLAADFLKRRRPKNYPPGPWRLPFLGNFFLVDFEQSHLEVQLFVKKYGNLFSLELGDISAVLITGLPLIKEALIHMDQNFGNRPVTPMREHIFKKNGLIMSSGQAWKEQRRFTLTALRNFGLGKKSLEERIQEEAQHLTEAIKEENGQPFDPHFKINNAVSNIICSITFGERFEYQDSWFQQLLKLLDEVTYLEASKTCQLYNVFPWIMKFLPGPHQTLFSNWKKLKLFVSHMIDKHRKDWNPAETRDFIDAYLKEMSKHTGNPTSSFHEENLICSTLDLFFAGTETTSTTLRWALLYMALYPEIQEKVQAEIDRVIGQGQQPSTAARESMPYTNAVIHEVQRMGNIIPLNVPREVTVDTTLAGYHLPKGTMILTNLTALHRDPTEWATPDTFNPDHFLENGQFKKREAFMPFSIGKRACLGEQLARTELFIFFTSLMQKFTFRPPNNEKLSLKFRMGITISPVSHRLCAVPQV
Method: as §1, with “NVS_ADME_hCYP2J2” for “NVS_ADME_rCYP1A2”, “plate.NVS_ADME_hCYP2J2” for “plate.NVS_ADME_rCYP1A2”, “NVS_ADME_hCYP2J2,” for “NVS_ADME_rCYP1A2,”, “CYP2J2.” for “Cyp1a2.”
Binding assays used specific radioligands (tritiated, iodinated) with non-radioactive competitive displacement ligands in agonist or antagonist protocols (as indicated) and various reference compounds and inhibitors to titrate specific binding to receptors and transporters. Most enzyme assays (CYPs, kinases, phosphatases, proteases, HDACs) used recombinant protein and specific substrates (fluorescence mostly, some colorimetric and radioactive) and inhibitors, followed by a biochemical separation of substrate and product. All assays for the biochemical HTS were initially run in duplicate at a single concentration (10 uM for CYP450 assays and 25 uM for all others). Assay-chemical combinations meeting a pre-defined threshold (e.g., 30% inhibition and other criteria defined below) were then run in singleton concentration-response format with maximum concentration of 20 uM for CYPs and 50 uM for all others. Each assay was run with positive and negative controls, and concurrent controls on every plate. The follow-up (secondary) screen tested active chemical-pairs in concentration series, as well as a few additional assays not tested in the primary screen, some selected negative inactives, and several cases re-run in the concentration series for confirmatory purposes.

[8] = target: Cytochrome P450 3A4 (Homo sapiens) (UniProt P08684); assay: NVS_ADME_hCYP3A4: NovaScreen (NVS) CYP450-related Enzyme Activity (ADME) Assay for human CYP3A4 (AID 2283110)
Chain of Cytochrome P450 3A4 (Homo sapiens) (P08684 whole entry, looked up): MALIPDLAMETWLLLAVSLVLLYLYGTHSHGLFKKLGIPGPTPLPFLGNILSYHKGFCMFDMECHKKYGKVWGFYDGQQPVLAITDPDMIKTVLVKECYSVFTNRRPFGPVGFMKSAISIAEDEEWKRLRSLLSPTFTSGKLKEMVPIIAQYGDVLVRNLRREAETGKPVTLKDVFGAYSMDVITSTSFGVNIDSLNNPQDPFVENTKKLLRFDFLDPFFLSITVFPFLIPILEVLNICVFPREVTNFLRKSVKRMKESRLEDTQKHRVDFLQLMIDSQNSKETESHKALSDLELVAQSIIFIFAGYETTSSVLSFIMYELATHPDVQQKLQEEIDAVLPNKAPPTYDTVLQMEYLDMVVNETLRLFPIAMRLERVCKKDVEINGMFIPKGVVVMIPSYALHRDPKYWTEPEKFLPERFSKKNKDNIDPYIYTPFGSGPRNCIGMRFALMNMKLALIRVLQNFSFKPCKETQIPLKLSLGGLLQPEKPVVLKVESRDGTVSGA
Outline: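 Compounds screened in duplicate at 10 uM, with follow-up concentration-response for actives, against insect-cell-expressed recombinant enzyme. Activity read by fluorescence 0.33 h after dosing; loss of signal versus acetonitrile control indicates inhibition.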

[9] = target: rat CYP2A2, Cyp2a2 (gene 24895) (UniProt P15149); assay: NVS_ADME_rCYP2A2: NovaScreen (NVS) CYP450-related Enzyme Activity (ADME) Assay for rat CYP2A2 (AID 2283116)
Chain of rat CYP2A2, Cyp2a2 (gene 24895) (P15149 whole entry, looked up): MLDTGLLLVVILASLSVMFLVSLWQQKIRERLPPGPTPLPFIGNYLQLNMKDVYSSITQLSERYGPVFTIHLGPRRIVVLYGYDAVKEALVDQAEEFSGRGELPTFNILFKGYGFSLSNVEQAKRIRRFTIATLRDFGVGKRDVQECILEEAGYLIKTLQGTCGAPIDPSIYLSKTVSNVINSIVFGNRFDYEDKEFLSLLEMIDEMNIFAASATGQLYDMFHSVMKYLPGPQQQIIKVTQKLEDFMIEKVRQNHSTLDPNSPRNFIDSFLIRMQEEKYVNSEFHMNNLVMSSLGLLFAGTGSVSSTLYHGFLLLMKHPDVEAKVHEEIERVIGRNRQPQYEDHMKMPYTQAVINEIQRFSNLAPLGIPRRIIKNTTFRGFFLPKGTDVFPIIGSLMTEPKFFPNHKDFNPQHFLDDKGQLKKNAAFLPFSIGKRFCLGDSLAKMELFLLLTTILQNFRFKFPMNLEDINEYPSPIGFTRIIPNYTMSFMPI
Outline: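 Compounds first tested in duplicate at 10 uM, then in singleton concentration series up to 20 uM when over threshold. Activity of the recombinant enzyme read by fluorescence at 0.2 h, normalised to acetonitrile vehicle.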

[10] = target: human CYP4F12, CYP4F12 (gene 66002) (UniProt Q9HCS2); assay: NVS_ADME_hCYP4F12: NovaScreen (NVS) CYP450-related Enzyme Activity (ADME) Assay for human CYP4F12 (AID 2283111)
Chain of human CYP4F12, CYP4F12 (gene 66002) (Q9HCS2 whole entry, looked up): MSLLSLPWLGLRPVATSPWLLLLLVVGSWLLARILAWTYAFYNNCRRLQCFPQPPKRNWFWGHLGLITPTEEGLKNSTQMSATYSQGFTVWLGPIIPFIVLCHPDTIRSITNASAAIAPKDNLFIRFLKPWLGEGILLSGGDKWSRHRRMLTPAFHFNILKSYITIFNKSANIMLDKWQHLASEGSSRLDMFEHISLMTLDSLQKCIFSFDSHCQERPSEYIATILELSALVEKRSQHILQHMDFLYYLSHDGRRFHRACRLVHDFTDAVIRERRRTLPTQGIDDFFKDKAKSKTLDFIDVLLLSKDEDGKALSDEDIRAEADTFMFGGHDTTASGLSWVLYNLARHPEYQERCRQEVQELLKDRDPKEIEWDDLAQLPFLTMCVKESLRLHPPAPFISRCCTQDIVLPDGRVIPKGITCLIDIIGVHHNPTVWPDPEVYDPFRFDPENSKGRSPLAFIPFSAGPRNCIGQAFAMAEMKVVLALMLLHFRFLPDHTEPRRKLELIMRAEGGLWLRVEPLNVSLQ
Outline: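 Recombinant enzyme with a fluorescent substrate, signal read at 0.5 h post-dose; activity loss analysed relative to acetonitrile. Compounds first run in duplicate at 10 uM, with follow-up concentration-response testing of actives.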

Q: With `CCON=C(CC)C1=C(O)CC(c2c(C)cc(C)cc2C)CC1=O` (stereo not drawn) as the compound, how does the AC50 [1] read?
A: Its AC50 is 3.37 µM (active).

Q: Which outcome [2] does the source give for `N#Cc1cc(Br)c(O)c(Br)c1` here?
A: The outcome was “inactive”.

Q: For `Cc1ccc(-c2c(Cl)nc(C#N)n2S(=O)(=O)N(C)C)cc1`, which AC50 [3] is on record?
A: The AC50 was 10 µM (active).

Q: What about the AC50 [4] of the same compound?
A: The AC50 was 3900 nM (active).

Q: What about the AC50 [5] of the same compound?
A: The AC50 was 4.54 µM (active).

Q: What about the AC50 [1] of the same compound?
A: The AC50 was 7.38 µM (active).

Q: What about the outcome [6] of the same compound?
A: Its outcome is “inactive”.

Q: How did the AC50 [7] turn out when `CCNc1nc(Cl)nc(NCC)n1` was run?
A: The AC50 was 200 nM (active).

Q: With `COc1nc(C)nc(NC(=O)NS(=O)(=O)c2ccccc2Cl)n1` as the compound, how does the outcome [2] read?
A: Its outcome is “inactive”.

Q: What does the source list for `N#CC(CCc1ccc(Cl)cc1)(Cn1cncn1)c1ccccc1` (stereo not drawn)?
A: AC50 [3]: 0.428 µM (active); AC50 [5]: 1.14 µM (active); AC50 [8]: 4350 nM (active); AC50 [1]: 0.191 µM (active); AC50 [9]: 20 nM (active)

Q: How did the outcome [6] turn out when `CON(C)C(=O)Nc1ccc(Cl)c(Cl)c1` was run?
A: Its outcome is “inactive”.

Q: `Fc1ccc(Oc2ccnc3cc(Cl)cc(Cl)c23)cc1` was tested. Which outcome [1] did it give?
A: Its outcome is “inactive”.

Q: How did the outcome [6] turn out when `CC1=C(C(=O)Nc2ccccc2)SCCO1` was run?
A: The outcome was “inactive”.

Q: What does the source list for `CCCCNC(=O)OCC#CI`?
A: AC50 [3]: 2.41 µM (active) and 4.8 µM (active); AC50 [1]: 1.81 µM (active) and 2.46 µM (active); AC50 [9]: 5.3 µM (active) and 5.4 µM (active)

Q: For `COc1ccc(C(c2ccc(OC)cc2)C(Cl)(Cl)Cl)cc1`, which AC50 [3] is on record?
A: The AC50 was 4.6 µM (active).

Q: And the outcome [4]?
A: Its outcome is “inactive”.

Q: What about the AC50 [5] of the same compound?
A: The AC50 was 10 µM (active).

Q: And the outcome [8]?
A: Its outcome is “inactive”.

Q: And the outcome [10]?
A: Its outcome is “inactive”.

Q: What about the AC50 [1] of the same compound?
A: Its AC50 is 7 µM (active).

Q: And the outcome [9]?
A: Its outcome is “inactive”.

Q: What does the source list for `CCNc1nc(Cl)nc(NC(C)C)n1`?
A: AC50 [1]: 10 µM (active); outcome [9]: inactive

Q: With `CCOC(=O)CC(SP(=S)(OC)OC)C(=O)OCC` (stereo not drawn) as the compound, how does the AC50 [3] read?
A: The AC50 was 0.459 µM (active).

Q: And the outcome [4]?
A: Its outcome is “inactive”.

Q: What about the AC50 [7] of the same compound?
A: Its AC50 is 369 nM (active).

Q: What about the AC50 [2] of the same compound?
A: Its AC50 is 4680 nM (active).

Q: And the AC50 [5]?
A: Its AC50 is 0.752 µM (active).

Q: And the AC50 [1]?
A: The AC50 was 0.032 µM (active).

Q: And the AC50 [9]?
A: The AC50 was 2590 nM (active).

Q: `CCOC(=O)C(Cl)Cc1cc(-n2nc(C)n(C(F)F)c2=O)c(F)cc1Cl` (stereo not drawn) was tested. Which outcome [3] did it give?
A: Its outcome is “inactive”.

Q: What about the AC50 [1] of the same compound?
A: The AC50 was 10 µM (active).

Q: `N#Cc1nn(-c2c(Cl)cc(C(F)(F)F)cc2Cl)c(N)c1S(=O)C(F)(F)F` (stereo not drawn) was tested. Which AC50 [5] did it give?
A: The AC50 was 1.14 µM (active).

Q: And the AC50 [1]?
A: Its AC50 is 0.751 µM (active).

Q: `C#CCOS(=O)OC1CCCCC1Oc1ccc(C(C)(C)C)cc1` (stereo not drawn) was tested. Which AC50 [3] did it give?
A: Its AC50 is 10 µM (active).

Q: What about the outcome [5] of the same compound?
A: Its outcome is “inactive”.

Q: What about the outcome [8] of the same compound?
A: Its outcome is “inactive”.

Q: And the AC50 [1]?
A: The AC50 was 14.3 µM (active).

Q: `C=CCC1=C(C)C(OC(=O)C2C(C=C(C)C)C2(C)C)CC1=O` (stereo not drawn) was tested. Which AC50 [5] did it give?
A: Its AC50 is 7.07 µM (active) and 14.6 µM (active) and 6.76 µM (active).

Q: What about the outcome [5] of the same compound?
A: The outcome was “inactive”.

Q: And the outcome [8]?
A: The outcome was “inactive”.

Q: `CC1COC(Cn2cncn2)(c2ccc(Oc3ccc(Cl)cc3)cc2Cl)O1` (stereo not drawn) was tested. Which AC50 [3] did it give?
A: The AC50 was 1.07 µM (active).

Q: What about the AC50 [4] of the same compound?
A: The AC50 was 2740 nM (active).

Q: What about the AC50 [7] of the same compound?
A: The AC50 was 438 nM (active).

Q: What about the AC50 [5] of the same compound?
A: Its AC50 is 1.34 µM (active).

Q: What about the AC50 [1] of the same compound?
A: Its AC50 is 0.0258 µM (active).

Q: And the AC50 [9]?
A: Its AC50 is 127 nM (active).

Q: For `CCCCC(CC)COC(=O)c1ccccc1C(=O)OCC(CC)CCCC` (stereo not drawn), which outcome [3] is on record?
A: The outcome was “inactive”.

Q: And the outcome [5]?
A: Its outcome is “inactive”.

Q: And the outcome [1]?
A: Its outcome is “inactive”.

Q: For `CN(C)C(=S)SSC(=S)N(C)C`, which AC50 [3] is on record?
A: Its AC50 is 2.26 µM (active).

Q: And the AC50 [7]?
A: Its AC50 is 6560 nM (active).

Q: What about the AC50 [2] of the same compound?
A: The AC50 was 2150 nM (active).

Q: And the AC50 [5]?
A: Its AC50 is 1.92 µM (active).

Q: And the outcome [8]?
A: Its outcome is “inactive”.

Q: What about the AC50 [1] of the same compound?
A: The AC50 was 0.78 µM (active).

Q: What about the outcome [6] of the same compound?
A: Its outcome is “inactive”.

Source: PubChem BioAssay (EPA / NIEHS)
